Data reported in paper PMC7826789 (International Journal of Molecular Sciences, 2021).

system: MAP4K3; conditions: Compound Concentration (nM):1000
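Further: KINOMEscan scanMAX binding as percent activity remaining versus control; lower means stronger binding.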

Structure (SMILES)	Percent Control
Cl.O=S1CCN(Cc2ccc(-c3ccc4ncnc(Nc5ccc(OCc6ccccc6)c(F)c5)c4c3)o2)CC1 [GW576924A]	100%
COc1ccc2[nH]c3c4[nH]c5ccc(OC)cc5c4c4c(c3c2c1)C(=O)NC4=O [GW296115X]	73%
COc1cc2ncnc(Nc3ccc4c(cnn4Cc4ccccc4)c3)c2cc1OC.Cl [GW282449A]	95%
COc1cc(C=NNc2ncnc3c2cnn3-c2ccccc2)ccc1O [GW513184X]	100%
COc1ccccc1-c1cc(/C=C2\C(=O)Nc3ncc(Br)cc32)cc(Br)c1O [GW442130X]	100%
CN1CCN(C(=O)c2ccc(NC(=O)Nc3ccc(N(C)c4ccnc(Nc5ccc(CS(C)(=O)=O)cc5)n4)cc3)cc2)CC1.Cl [GW830263A]	25%
O=C1Nc2ccc(C(=O)c3ccco3)cc2C1=Cc1cc(Cl)c(O)c(Cl)c1 [GW406108X]	100%
COc1cc(/C=N/Nc2ncnc3[nH]ncc23)ccc1O [GW578748X]	100%
Cc1cc(O)cc(C)c1/C=C/c1cncc(C(N)=O)c1 [GW435821X]	81%
CCS(=O)(=O)c1ccc(OC)c(Nc2ncc(-c3cccc(F)c3)o2)c1 [GW621970X]	100%
Cl.O=C(Nc1ccc(Oc2ccc3[nH]c(NC(=O)c4ccco4)nc3c2)cc1)Nc1cc(C(F)(F)F)ccc1F [GW683134A]	83%
Nc1ncnc2occ(-c3ccc(NC(=O)Nc4cc(C(F)(F)F)ccc4F)cc3)c12 [GW770249X]	29%
